Consider eleven compounds from PubChem BioAssay (NCATS).

Experiment [1] is described as follows: qHTS for Activators of Parkin Expression: LOPAC Validation Assay (FLuc Reporter) (AID 720573;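 also: 0% = DMSO and 100% = positive control compounds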). The gist of the method: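 Neuronal cell line stably expressing FLuc/NLuc coincidence reporter under the Parkin promoter, 1,500 cells/well, dosed 24 h after seeding in 7-point series for 24 h at 37 C. FLuc luminescence read; normalized to DMSO and positive control (100%).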
(In general: qHTS replaces the single test concentration by a dilution series.)

The target of experiment [2] is T1, Hexokinase-4 (Homo sapiens) + Glucokinase regulatory protein (Homo sapiens) (UniProt P35557+Q14397). As to the kind of experiment: qHTS assay for inhibitors of recombinant human GCK-GKRP interaction: Diaphorase-coupled assay (AID 743205). The gist of the method:
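Compounds pre-incubated 20 min with substrate, then 10 nM GST-GCK with 10 nM FLAG-GKRP added. GCK activity coupled via G6PDH and diaphorase to resorufin (5 mM glucose, 0.4 mM ATP, 0.15 mM NADP+, pH 7.6), read kinetically over 30 minutes at Ex 525/Em 590 nm.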

Experiment [3] is described as follows: qHTS Assay for Identifying Gametocytocidal Compounds (AID 743244). Also: potency is read from the fitted curve at half-maximal effect.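 As to max response: % is scaled to controls: 0 for no effect and ±100 for the full control effect; actives lower the fluorescent signal which means gametocytes are killed.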 Particulars: P. falciparum 3D7 stage III-V gametocytes, alamarBlue, 72 h; max response: stronger effect = lower value. The gist of the method: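 3D7 gametocytes, stages III–V, 20,000/well; cpd 72 h, 37 °C/5% CO2; + alamarBlue 24 h; fluor. Ex 525/Em 598.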
A short description of experiment [4]: qHTS assay for small molecule agonists of the antioxidant response element (ARE) signaling pathway measured by Nrf2-dependant transcriptional activity (AID 720636; active = well fitted curve in the direction sought with a large enough effect in the repeat runs; an effect the other way counts as inactive or inconclusive; also: potency is read from the fitted curve at half-maximal effect). The gist of the method: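 Quantitative HTS format in HepG2 cells stably expressing an ARE-luciferase reporter; 16 hr compound treatment at 37 C, luciferase signal detected with ONE-Glo.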
Experiment [5] can be described thus: qHTS assay for small molecule antagonists of the retinoid-related orphan receptor gamma (ROR-gamma) signaling pathway - cell viability counter screen (AID 720652; active = well fitted curve in the direction sought with a large enough effect in the repeat runs; an effect the other way counts as inactive or inconclusive;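 also: compound exposure lasted 16 hr before ATP read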; also: potency is read from the fitted curve at half-maximal effect). The gist of the method: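 CHO cells carrying TET-inducible ROR and RORE-luciferase reporter, plated 5 hr, then dosed with compound plus doxycycline. After 16 hr at 37 C, viability read as intracellular ATP by CellTiter-Glo luminescence.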

Experiment [6] in a line: qHTS assay for cell viability of HEK293 cells (AID 743288). Also: nearly all actives have a fitted effect of over 50% in size. Also: potency is read from the fitted curve at half-maximal effect. As to max response: % is scaled to controls: 0 for no effect and ±100 for the full control effect. Particulars: ATP luminescence (CellTiter-Glo), 18 h; max response: stronger effect = lower value. The gist of the method: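 Parental HEK293 cells, 2,000 per well, preincubated at least 5 h at 37 C, then exposed to compounds in DMSO for 18 h at 37 C. Viability by CellTiter-Glo ATP luminescence after 30 min at room temperature.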

The nature of experiment [7]: qHTS assay for cell viability of the p53RE-bla HCT-116 cell line (AID 743292). Also: % is scaled to controls: 0 for no effect and ±100 for the full control effect; nearly all actives have a fitted effect of over 55% in size. The gist of the method:
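Viability of compound-treated p53RE-bla HCT-116 cells is taken from ATP-dependent luciferase luminescence. Treatment lasts 16 h at 37 C after a 5 h settling period; detection follows 30 min at room temperature.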

For experiment [8], the target named is T1, Hexokinase-4 (Homo sapiens) + Glucokinase regulatory protein (Homo sapiens). Description: qHTS assay for inhibitors of recombinant human GCK-GKRP interaction: ADP-Glo assay (AID 743206).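 Also: plate controls were DMSO plus enzyme for no effect and no enzyme for full effect.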 The gist of the method:
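GST-GCK and FLAG-GKRP (15 nM each in the dispensed mix, with 2 uM S6P) react with 0.4 mM ATP and 5 mM glucose (final) in Hepes pH 7.6 for 60 min at room temperature. ADP is measured by ADP-Glo luminescence.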

Structures are written as SMILES. Values joined by “and” are separate entries in the source; they are usually repeats but may differ in a detail not shown here. Equal values may be shown once. A number with no mark means an inactive call. Records with an inconclusive call do not appear. Active and inactive are the calls of the source. Unless noted, calls follow the shape of the dose curve; as a rule, active = well fitted curve in the direction sought with a large enough effect; inconclusive = small, poorly fitted or top-dose-only effect, or another doubt; inactive = no such curve, though single readings can be large; an effect the other way counts as inactive or inconclusive.

T1 sequence (P35557 whole entry, looked up): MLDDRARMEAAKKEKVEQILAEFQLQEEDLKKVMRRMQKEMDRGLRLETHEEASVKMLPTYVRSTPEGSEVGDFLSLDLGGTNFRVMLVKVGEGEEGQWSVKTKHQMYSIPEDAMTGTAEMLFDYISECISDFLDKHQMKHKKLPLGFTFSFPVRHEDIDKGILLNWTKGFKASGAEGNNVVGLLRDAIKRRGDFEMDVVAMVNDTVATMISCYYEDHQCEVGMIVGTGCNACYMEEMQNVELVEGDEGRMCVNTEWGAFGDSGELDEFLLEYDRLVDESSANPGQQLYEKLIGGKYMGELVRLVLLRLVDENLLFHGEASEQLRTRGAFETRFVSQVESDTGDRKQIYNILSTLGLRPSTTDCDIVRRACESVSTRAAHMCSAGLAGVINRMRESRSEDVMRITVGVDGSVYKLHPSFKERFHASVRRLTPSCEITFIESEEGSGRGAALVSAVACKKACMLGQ
T1 sequence (Q14397 whole entry, looked up): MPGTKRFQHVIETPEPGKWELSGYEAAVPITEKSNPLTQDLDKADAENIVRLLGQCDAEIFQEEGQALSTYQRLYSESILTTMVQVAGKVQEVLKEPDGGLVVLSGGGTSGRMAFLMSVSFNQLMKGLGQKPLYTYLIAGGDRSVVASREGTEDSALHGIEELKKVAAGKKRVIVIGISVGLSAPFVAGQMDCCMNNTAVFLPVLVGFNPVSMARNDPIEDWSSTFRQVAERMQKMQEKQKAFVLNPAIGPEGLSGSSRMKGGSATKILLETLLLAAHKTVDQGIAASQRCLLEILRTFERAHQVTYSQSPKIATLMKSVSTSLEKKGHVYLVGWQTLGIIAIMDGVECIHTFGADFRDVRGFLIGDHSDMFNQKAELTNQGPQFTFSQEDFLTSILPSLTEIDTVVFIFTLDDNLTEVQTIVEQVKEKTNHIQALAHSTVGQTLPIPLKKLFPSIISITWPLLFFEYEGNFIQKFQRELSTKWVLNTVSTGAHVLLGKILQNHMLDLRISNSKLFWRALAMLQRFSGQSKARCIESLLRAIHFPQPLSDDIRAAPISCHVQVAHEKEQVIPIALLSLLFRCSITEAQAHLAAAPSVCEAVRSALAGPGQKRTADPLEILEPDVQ

`CN(N=O)c1ccc(O)c(O)c1`: the result in experiment [1] was inactive. In experiment [2], the Potency entry is “inactive”. Further, the Potency in experiment [3] was 1 µM (active).

In the case of `[Cl-].[Cl-].[Hg+2]`, the Potency in experiment [4] is 21.1 µM (active); in experiment [5] it was 1.68 µM (active); in experiment [6] it was 44.7 µM (active). Also, the Potency entry in experiment [7] was “inactive”.

Regarding `C[C@]12CCC(=O)C[C@@H]1CC[C@@H]1[C@@H]2CC[C@]2(C)[C@@H](O)CC[C@@H]12`, the Potency result in experiment [4], in experiment [5] and in experiment [7] was “inactive” throughout. Besides, the max response was 17.9% in experiment [3]; -9.61% and -12.6% in experiment [6].

`C[C@H]1CCC[C@H](O)CCCCCc2cc(O)cc(O)c2C(=O)O1`: the Potency entry in experiment [4], in experiment [5] and in experiment [7] was “inactive” each time. Further, the figures for the max response in experiment [3] and in experiment [6] were 5.29% and -4.88%, respectively.

For `COc1ccc2c(c1OC)C(=O)OC2C1c2cc3c(cc2CCN1C)OCO3` (configuration not stated), the Potency result in experiment [4], in experiment [5] and in experiment [7] was “inactive” each time. In experiment [6], the max response was -5.26%.

In the case of `O=[N+]([O-])c1ccccc1`, the Potency result in experiment [4], in experiment [5] and in experiment [7] was “inactive” each time. The max response was 18.1% in experiment [3]; -0.844% and 8.43% in experiment [6].

Consider `Cc1sc2ccccc2c1CC1=NCCN1`, for which the outcome in experiment [1] and in experiment [8] was inactive. In experiment [2], the Potency entry was “inactive”. Besides, the max response in experiment [3] was 25.3%.

`CC(C)(C)c1o[nH]c(=O)c1CC(N)C(=O)O` (configuration not stated): the call in experiment [1] and in experiment [8] was inactive. Further, the Potency result in experiment [2] was “inactive”. Also, the max response in experiment [3] is 2.4%.

For `O=[N+]([O-])c1ccc(F)c([N+](=O)[O-])c1`, the Potency result in experiment [4] and in experiment [7] was “inactive” throughout. Moreover, the Potency in experiment [5] is 59.6 µM (active). Moreover, the max response in experiment [3] is 6.65%.

On to `NC(=O)c1ccc(OCC(O)CN2CC=C(c3ccc(F)cc3)CC2)cc1` (configuration not stated), for which the result in experiment [1] and in experiment [8] was inactive. For the same compound, the Potency entry in experiment [2] was “inactive”. In experiment [3], the max response was 10.4%.

As to `CCOC(=O)c1ccccc1C(=O)OCC`, the Potency result in experiment [4], in experiment [5] and in experiment [7] was “inactive” throughout. Also, the max response was 6.33% in experiment [3]; -2.28% and 4.29% and 3.24% in experiment [6].
